VDR inh – Inhibitors of the vitamin D receptor (VDR): qHTS. Vitamin D3 receptor (Homo sapiens), P11473. VDR-SRC2-3 peptide fluorescence polarization, 2 h. Potency, µM, for the others: max response, negative = inhibition, most hits filed as inhibitors. 0.93% of 400,000 active. AID 504847, 2011; also: % is scaled to controls: 0 for no effect and ±100 for the full control effect
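FP read-out; VDR + SRC2-3 coactivator peptide; 23 nl compound by pintool; 2 h RT incubation; reagents held at 4 deg C, protected from light.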
GRP78 ERSR act – qHTS for Inducers of the Endoplasmic Reticulum Stress Response (ERSR) in Human Glioma: qHTS | U87-MG GRP78 promoter luciferase reporter, 16 h | Potency, µM, for the others: at the top dose activation, usual class: activators | 0.02% of 420,000 active | AID 602332, 2012; also: series mostly up to about 76 µM; % of control where 0% means no effect; nearly all actives have a fitted effect of over 35% in size
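Stably transfected U87-MG glioma cells carrying a GRP78-based luciferase sensor; 16 h compound incubation. Luminescence end-point read 10 min after Bright-Glo addition at room temperature.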
12-LOX inh – Primary qHTS assay for inhibitors of human arachidonate 12S-lipoxygenase (ALOX12): Round 2. purified 12hLO, xylenol orange hydroperoxide absorbance. Potency, µM (top dose mostly 108 µM), for inactives: at the highest dose activity change, negative = inhibition, hits mostly inhibitors. 1.1% of 580,000 active. AID 1671190, 2021; also: % is scaled to controls: 0 for no effect and ±100 for the full control effect
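Purified human 12hLO at 150 nM in 25 mM Hepes, 0.01% Triton X-100, pH 7.0, preincubated 15 min at room temperature with compound. Reaction started with 40 uM arachidonic acid, 30 min at room temperature. Hydroperoxide measured by Fe-xylenol orange, 573/405 nm absorbance ratio.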
G9a inh – qHTS Assay for Inhibitors of Histone Lysine Methyltransferase G9a. 8.8% of 350,000 active. G9a H3K9 monomethylation, AlphaScreen, 2 h. Potency, µM (series often up to 102 µM), inactives show at the highest dose activity, negative = inhibition, actives largely listed as inhibitors. Histone-lysine N-methyltransferase EHMT2 (Homo sapiens), Q96KQ7; also: % is scaled to controls: 0 for no effect and ±100 for the full control effect; nearly all actives have a fitted effect of over 75% in size
Target sequence (Q96KQ7 913-1193 limits assumed): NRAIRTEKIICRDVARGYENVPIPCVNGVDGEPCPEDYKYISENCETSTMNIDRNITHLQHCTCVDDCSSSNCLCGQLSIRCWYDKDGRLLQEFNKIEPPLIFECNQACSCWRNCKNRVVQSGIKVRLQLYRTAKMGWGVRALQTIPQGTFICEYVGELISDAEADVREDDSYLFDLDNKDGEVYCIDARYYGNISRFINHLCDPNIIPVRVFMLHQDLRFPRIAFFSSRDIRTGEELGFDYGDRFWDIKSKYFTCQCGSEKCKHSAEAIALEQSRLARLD
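Signal arises when biotinylated H3K9 peptide, once monomethylated, bridges streptavidin donor and antibody-captured acceptor beads. Enzyme at 20 nM was preincubated 15 min with test compounds; peptide 500 nM and SAM 20 uM then reacted for 2 h.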
Sfp PPTase inh – qHTS Assay for Inhibitors of Bacillus subtilis Sfp phosphopantetheinyl transferase (PPTase); 4'-phosphopantetheinyl transferase ffp (Bacillus subtilis), Q9F4F7; Biochemical Sfp PPTase activity, qHTS; Potency, µM, without a hit: largest response in the series, negative = inhibition, actives largely listed as inhibitors; 3.5% of 310,000 active; AID 1490, 2009;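 also: the enzyme is Sfp with the accession as filed and its product quenches rhodamine fluorescence; 0% = enzyme reaction without inhibitor and -100% = no enzyme wells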
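Reaction rates are the 30-min fluorescence difference (ex 525, em 598 nm) in wells containing 15 nM Sfp, 5 uM rhodamine-CoA and 12.5 uM BHQ-2-YbbR at pH 7.6 with 10 mM MgCl2.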
* marks the source's active call; other numbers are inactive results; ? = inconclusive; . = no result given; ! = not active in a repeat; [ ] = remark or other dose. Only a selection was taken, and hits are over-represented in it overall. Calls follow the shape of the dose curve; as a rule, active = well fitted curve in the direction sought with a large enough effect; inconclusive = small, poorly fitted or top-dose-only effect, or another doubt; inactive = no such curve, though single readings can be large; an effect the other way counts as inactive or inconclusive. Potency is read from the fitted curve at half-maximal effect.

SMILES	VDR inh	GRP78 ERSR act	12-LOX inh	G9a inh	Sfp PPTase inh
Cc1ccccc1Cn1nc(C)c(NC(=O)NC2CCCC2)c1C	.	.	-21.5%	.	.
CCCn1c(CN2CCN(C(=O)c3ccco3)CC2)nc2c1c(=O)n(C)c(=O)n2C	-18.0%	-3.7%	1.4%	-0.5%[59 µM]	16.1%
COc1ccc(C2C(C(=O)c3ccco3)=C(O)C(=O)N2CCN2CCOCC2)c(OC)c1 (stereo not given)	-11.2%	-1.7%	?	35.5µM*	-1.2%
CCOC(=O)C1CCN(C(=O)c2ccc(CN(c3ccccc3)S(C)(=O)=O)cc2)CC1	.	.	-29.6%	.	.
CC(C)N1CCC(N2CCCC(N3CCN(c4cccc(C(F)(F)F)c4)CC3)C2)CC1 (stereo not given)	.	.	53.1%	.	.
Cc1ccccc1NC(=O)c1c(NC(=O)c2ccncc2)sc2c1CCC(C(C)(C)C)C2 (stereo not given)	-2.7%	-2.9%	?	17.8µM*	.
COC(=O)C1=C(Nc2ccccc2NC(=O)CCCC(=O)O)CSC1	-4.8%	-4.7%	148.1%	.	79.4µM*
COC(=O)c1c(C)oc2ccc(N(C(=O)c3ccncc3)S(=O)(=O)c3cc(C)c(C)cc3C)cc12	4.2%	1.1%	-26.2%	10µM*	.
Cc1ccc(C2C(C#N)=C(N)Oc3n[nH]c(-c4cccnc4)c32)o1 (stereo not given)	-2.6%	-1.0%	-9.2%	79.4µM*	4.1%
O=C1NCCCCC1NC1CC(=O)N(c2ccccc2)C1=O (stereo not given)	25.5%	-0.5%	?	-31.0%[59 µM]	0.3%
Cc1ccc(NC(=O)CN(C)S(=O)(=O)c2ccc3[nH]c(=O)oc3c2)c(C)c1	-15.1%	-4.3%	?	0.2%	11.6%
COc1cc(OC)c(NC(=O)C2CC(=O)N(c3ccc4c(c3)OCCO4)C2)cc1Cl (stereo not given)	4.6%	-3.8%	-17.8%	44.7µM*	.
COc1ccc([N+](=O)[O-])cc1/C=N/Nc1nn[nH]n1	2.0%	-4.3%	-8.1%	44.7µM*	-11.8%
CCCNc1nc2ccccc2c(=O)[nH]1	3.8%	-2.6%	-6.0%	7.8%	17.8%
Cc1ccc(NC(=S)NNC(=S)NC2CCCCC2)cc1	?	0.1%	?	?	39.8µM*
S=c1[nH]c2cc3ccccc3cc2[nH]1	-8.3%	-0.9%	?	2.24µM*	56.2µM*!
Cn1nccc1CN1CCCC2(CC(c3cccc(C(F)(F)F)c3)=NO2)C1 (stereo not given)	.	.	13.8%	.	.
O=C(Nc1ccccc1)N1CCC(c2nn(-c3ccc(Cl)cc3)c(=O)[nH]2)CC1	.	.	31.6µM*	.	.
CC(C)c1ccc2c(c1)C1(NN=C(c3ccccc3)S1)C(=O)N2 (stereo not given)	-15.8%	?	?	17.8µM*	-11.0%
COc1ccc(CNC[C@@H](CCCCN(C)Cc2ccc(OC)cc2)N2C[C@H](c3ccccc3)N(CCc3ccc(Cl)c(Cl)c3)C(=O)C2=O)cc1	-8.8%	-11.2%	.	?	28.2µM*
Cc1ccc(N2NC(=O)/C(=C/c3ccc(-c4ccc(Cl)c(C(=O)O)c4)o3)C2=O)cc1	?	3.9%	?	44.7µM*	-0.1%
N#Cc1cc2c(n(-c3ccccc3C(F)(F)F)c1=O)CCCC2=O	.	.	-59.9%	.	.
CSc1nc(=S)cc(C)[nH]1	50.1µM*	-3.5%	?	.	35.5µM*
O=C(NCc1ccc2c(c1)OCO2)c1ccccc1	-11.1%	2.2%	-17.3%	-29.7%	5.6%
CC(C)(C)C(=O)Nc1c2c(nn1-c1ccc(F)cc1)CSC2	-11.6%	-3.6%	-7.9%	62.8%[59 µM]	18.8%
S=c1nc(C2CCCCC2)n(-c2ccccc2)[nH]1	17.6%	-2.5%	?	3.55µM*	19.6%
Cc1cc(C)c2c(n1)oc1c(=O)n(CC(=O)NC3CCCCC3)cnc12	.	.	21.0%	.	.
Cc1ccc(C(=O)Nc2nc(=O)n(C(=O)c3ccccc3C)s2)cc1	22.4µM*	2.7%	?	?	-0.3%
CC(=O)N1CCC(=NNc2ccnc3cc(Cl)ccc23)CC1	-18.3%	-2.5%	?	28.2µM*	1.6%

Screening data deposited in PubChem by National Center for Advancing Translational Sciences (NCATS).
